Test results reported in ChEMBL document CHEMBL1961873, “Compounds: GSK PKIS; Assays: Nanosyn kinase panel” (2012).

Assays:
[1] = molecular target: Protein kinase C gamma type (Homo sapiens) (UniProt P05129); conditions: at 1 µM;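 further: each value is an averaged percent inhibition of the enzyme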
[2] = molecular target: T1, Protein kinase C iota type (Homo sapiens) (UniProt P41743); conditions: at 0.1 µM
T1 sequence (whole entry): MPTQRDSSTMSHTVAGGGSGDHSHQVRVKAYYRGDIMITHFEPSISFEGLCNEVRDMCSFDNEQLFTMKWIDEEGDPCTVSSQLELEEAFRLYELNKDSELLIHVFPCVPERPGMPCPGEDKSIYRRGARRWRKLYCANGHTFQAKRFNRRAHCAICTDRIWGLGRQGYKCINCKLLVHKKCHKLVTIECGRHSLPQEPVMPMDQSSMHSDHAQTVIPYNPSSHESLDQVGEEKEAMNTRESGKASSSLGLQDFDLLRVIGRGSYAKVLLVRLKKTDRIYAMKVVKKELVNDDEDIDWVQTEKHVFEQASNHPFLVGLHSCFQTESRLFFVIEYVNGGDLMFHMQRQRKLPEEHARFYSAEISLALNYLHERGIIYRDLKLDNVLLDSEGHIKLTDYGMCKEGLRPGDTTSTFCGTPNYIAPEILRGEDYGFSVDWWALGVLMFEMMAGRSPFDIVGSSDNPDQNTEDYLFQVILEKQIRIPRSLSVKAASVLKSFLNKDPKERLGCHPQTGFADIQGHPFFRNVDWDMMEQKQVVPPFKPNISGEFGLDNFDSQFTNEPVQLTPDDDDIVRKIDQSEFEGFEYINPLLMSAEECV

[3] = molecular target: T1, Protein kinase C iota type (Homo sapiens); conditions: at 1 µM
[4] = molecular target: Protein kinase C theta type (Homo sapiens) (UniProt Q04759); conditions: at 0.1 µM
[5] = molecular target: Protein kinase C theta type (Homo sapiens) (UniProt Q04759); conditions: at 1 µM
[6] = molecular target: Protein kinase C beta type (Homo sapiens) (UniProt P05771); conditions: at 0.1 µM
[7] = molecular target: Protein kinase C beta type (Homo sapiens) (UniProt P05771); conditions: at 1 µM
[8] = molecular target: T2, Serine/threonine-protein kinase D1 (Homo sapiens) (UniProt Q15139); conditions: at 0.1 µM
T2 sequence (whole entry): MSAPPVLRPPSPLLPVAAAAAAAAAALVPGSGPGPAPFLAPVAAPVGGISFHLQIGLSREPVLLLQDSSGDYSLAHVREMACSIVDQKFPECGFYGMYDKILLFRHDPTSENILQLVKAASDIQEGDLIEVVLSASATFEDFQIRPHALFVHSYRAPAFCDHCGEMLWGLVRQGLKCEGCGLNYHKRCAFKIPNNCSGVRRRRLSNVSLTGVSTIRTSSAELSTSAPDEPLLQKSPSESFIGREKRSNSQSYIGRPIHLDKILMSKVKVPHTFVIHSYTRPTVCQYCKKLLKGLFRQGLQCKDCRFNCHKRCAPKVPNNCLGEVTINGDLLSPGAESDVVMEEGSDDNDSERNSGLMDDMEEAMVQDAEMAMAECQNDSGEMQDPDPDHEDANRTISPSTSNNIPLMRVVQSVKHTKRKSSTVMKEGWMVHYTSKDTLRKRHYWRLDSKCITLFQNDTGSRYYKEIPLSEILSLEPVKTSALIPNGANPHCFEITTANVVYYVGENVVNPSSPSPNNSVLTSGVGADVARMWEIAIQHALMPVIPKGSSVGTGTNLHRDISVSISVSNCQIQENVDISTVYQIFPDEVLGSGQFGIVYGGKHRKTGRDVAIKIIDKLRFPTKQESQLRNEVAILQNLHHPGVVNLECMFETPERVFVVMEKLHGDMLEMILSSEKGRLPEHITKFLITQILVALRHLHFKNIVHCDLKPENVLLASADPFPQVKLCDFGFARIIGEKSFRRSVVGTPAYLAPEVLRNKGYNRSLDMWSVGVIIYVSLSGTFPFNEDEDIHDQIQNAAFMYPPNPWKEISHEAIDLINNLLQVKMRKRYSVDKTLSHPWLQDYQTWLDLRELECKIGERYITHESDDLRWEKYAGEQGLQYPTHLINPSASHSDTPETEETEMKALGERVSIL

[9] = molecular target: T2, Serine/threonine-protein kinase D1 (Homo sapiens); conditions: at 1 µM
[10] = molecular target: T3, Serine/threonine-protein kinase D2 (Homo sapiens) (UniProt Q9BZL6); conditions: at 0.1 µM
T3 sequence (whole entry): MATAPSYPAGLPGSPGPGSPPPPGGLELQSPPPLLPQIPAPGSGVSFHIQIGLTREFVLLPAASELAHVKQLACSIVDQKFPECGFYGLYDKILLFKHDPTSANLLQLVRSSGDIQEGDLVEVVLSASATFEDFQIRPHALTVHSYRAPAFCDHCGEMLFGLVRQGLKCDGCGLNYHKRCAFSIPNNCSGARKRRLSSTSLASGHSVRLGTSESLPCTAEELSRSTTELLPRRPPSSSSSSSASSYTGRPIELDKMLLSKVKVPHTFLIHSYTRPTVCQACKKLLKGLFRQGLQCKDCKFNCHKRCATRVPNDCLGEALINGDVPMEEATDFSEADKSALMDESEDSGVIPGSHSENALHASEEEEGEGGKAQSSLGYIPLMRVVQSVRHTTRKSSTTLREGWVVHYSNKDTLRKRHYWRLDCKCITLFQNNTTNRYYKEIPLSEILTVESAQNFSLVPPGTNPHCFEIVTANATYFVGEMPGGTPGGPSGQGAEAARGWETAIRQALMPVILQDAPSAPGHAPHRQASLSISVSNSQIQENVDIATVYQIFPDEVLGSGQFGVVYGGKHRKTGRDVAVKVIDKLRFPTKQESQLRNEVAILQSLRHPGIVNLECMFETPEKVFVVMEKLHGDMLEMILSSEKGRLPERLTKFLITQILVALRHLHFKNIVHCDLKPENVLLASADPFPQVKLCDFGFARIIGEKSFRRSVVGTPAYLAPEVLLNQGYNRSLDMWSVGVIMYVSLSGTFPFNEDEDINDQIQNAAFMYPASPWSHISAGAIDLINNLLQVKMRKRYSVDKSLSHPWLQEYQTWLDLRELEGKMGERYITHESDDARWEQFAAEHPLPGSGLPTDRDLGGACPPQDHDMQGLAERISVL

[11] = molecular target: T3, Serine/threonine-protein kinase D2 (Homo sapiens); conditions: at 1 µM
[12] = molecular target: T4, Serine/threonine-protein kinase D3 (Homo sapiens) (UniProt O94806); conditions: at 0.1 µM
T4 sequence (whole entry): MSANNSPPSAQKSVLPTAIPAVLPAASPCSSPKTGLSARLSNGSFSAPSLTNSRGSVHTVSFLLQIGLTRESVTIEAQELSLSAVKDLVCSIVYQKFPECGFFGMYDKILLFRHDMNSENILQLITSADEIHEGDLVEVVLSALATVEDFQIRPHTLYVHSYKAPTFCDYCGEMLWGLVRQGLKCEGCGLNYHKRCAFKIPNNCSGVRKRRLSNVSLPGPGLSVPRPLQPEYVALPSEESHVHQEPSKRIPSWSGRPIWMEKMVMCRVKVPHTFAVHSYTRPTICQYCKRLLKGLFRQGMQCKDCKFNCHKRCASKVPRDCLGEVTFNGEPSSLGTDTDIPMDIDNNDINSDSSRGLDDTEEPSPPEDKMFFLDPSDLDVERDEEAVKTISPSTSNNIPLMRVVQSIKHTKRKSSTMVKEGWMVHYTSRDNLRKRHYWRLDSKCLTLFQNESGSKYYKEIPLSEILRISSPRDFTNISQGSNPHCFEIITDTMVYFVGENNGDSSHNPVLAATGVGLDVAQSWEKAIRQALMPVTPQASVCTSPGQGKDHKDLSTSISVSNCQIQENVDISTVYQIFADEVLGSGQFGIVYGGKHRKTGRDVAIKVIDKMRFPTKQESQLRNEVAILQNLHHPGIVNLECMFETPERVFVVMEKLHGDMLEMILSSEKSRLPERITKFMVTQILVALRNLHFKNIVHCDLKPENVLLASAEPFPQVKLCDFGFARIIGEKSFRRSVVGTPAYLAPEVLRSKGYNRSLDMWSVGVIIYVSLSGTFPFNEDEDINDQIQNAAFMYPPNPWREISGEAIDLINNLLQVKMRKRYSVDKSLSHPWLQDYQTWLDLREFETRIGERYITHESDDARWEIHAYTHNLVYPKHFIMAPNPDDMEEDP

[13] = molecular target: T4, Serine/threonine-protein kinase D3 (Homo sapiens); conditions: at 1 µM
[14] = molecular target: T5, cGMP-dependent protein kinase 1 (Homo sapiens) (UniProt Q13976); conditions: at 0.1 µM
T5 sequence (whole entry): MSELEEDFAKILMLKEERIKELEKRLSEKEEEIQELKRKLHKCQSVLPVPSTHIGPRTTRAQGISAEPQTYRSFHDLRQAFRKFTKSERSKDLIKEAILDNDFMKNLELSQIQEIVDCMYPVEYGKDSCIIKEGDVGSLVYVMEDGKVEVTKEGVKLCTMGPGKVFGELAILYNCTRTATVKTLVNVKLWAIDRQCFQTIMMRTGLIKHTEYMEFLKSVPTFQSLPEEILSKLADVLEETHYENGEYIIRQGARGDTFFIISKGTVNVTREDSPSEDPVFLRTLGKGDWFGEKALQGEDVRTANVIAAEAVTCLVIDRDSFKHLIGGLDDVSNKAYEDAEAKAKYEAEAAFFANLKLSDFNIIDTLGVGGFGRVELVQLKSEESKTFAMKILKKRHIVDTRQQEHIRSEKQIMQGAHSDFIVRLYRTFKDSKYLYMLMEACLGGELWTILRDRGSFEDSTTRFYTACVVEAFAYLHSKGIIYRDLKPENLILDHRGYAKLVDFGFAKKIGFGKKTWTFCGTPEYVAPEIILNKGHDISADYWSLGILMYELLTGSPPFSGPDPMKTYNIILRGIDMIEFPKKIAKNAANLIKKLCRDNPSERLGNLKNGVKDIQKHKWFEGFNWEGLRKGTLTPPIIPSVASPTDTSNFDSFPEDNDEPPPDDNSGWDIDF

[15] = molecular target: T5, cGMP-dependent protein kinase 1 (Homo sapiens); conditions: at 1 µM
[16] = molecular target: T6, cGMP-dependent protein kinase 2 (Homo sapiens) (UniProt Q13237); conditions: at 0.1 µM
T6 sequence (whole entry): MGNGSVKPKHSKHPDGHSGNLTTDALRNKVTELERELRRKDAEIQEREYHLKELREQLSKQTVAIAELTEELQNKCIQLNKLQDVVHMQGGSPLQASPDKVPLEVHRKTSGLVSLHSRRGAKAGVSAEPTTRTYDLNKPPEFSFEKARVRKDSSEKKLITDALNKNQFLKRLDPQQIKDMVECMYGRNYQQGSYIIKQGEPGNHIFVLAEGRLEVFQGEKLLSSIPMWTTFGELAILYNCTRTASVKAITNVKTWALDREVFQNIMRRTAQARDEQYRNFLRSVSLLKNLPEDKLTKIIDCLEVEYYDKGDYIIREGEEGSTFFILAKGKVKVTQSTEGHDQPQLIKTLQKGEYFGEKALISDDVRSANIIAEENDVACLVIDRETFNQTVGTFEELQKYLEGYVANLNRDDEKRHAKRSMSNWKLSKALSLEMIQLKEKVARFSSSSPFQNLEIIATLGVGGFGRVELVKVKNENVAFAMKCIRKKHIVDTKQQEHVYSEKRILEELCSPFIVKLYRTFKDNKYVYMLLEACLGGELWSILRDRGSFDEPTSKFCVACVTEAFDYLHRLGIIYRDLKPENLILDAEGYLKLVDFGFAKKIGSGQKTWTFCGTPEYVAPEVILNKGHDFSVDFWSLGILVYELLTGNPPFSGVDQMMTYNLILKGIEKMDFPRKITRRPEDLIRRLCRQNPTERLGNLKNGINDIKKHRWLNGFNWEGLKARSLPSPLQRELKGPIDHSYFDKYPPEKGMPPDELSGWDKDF

[17] = molecular target: T6, cGMP-dependent protein kinase 2 (Homo sapiens); conditions: at 1 µM
[18] = molecular target: T7, cAMP-dependent protein kinase catalytic subunit PRKX (Homo sapiens) (UniProt P51817); conditions: at 0.1 µM
T7 sequence (whole entry): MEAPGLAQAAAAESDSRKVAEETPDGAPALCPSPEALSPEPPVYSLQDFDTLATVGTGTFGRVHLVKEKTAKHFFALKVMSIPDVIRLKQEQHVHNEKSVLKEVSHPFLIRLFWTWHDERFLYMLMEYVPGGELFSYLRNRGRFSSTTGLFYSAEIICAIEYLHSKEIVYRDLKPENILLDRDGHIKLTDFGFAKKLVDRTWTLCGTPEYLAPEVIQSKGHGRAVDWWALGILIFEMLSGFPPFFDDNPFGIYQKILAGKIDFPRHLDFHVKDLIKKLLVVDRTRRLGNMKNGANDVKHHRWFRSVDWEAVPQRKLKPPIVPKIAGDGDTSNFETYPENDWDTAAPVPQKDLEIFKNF

[19] = molecular target: T7, cAMP-dependent protein kinase catalytic subunit PRKX (Homo sapiens); conditions: at 1 µM
[20] = molecular target: Rho-associated protein kinase 1 (Homo sapiens) (UniProt Q13464); conditions: at 0.1 µM;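 further: values are mean percent inhibition of ROCK1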
Rho-associated protein kinase 1 (Homo sapiens), sequence (Q13464 2-1354 limits assumed): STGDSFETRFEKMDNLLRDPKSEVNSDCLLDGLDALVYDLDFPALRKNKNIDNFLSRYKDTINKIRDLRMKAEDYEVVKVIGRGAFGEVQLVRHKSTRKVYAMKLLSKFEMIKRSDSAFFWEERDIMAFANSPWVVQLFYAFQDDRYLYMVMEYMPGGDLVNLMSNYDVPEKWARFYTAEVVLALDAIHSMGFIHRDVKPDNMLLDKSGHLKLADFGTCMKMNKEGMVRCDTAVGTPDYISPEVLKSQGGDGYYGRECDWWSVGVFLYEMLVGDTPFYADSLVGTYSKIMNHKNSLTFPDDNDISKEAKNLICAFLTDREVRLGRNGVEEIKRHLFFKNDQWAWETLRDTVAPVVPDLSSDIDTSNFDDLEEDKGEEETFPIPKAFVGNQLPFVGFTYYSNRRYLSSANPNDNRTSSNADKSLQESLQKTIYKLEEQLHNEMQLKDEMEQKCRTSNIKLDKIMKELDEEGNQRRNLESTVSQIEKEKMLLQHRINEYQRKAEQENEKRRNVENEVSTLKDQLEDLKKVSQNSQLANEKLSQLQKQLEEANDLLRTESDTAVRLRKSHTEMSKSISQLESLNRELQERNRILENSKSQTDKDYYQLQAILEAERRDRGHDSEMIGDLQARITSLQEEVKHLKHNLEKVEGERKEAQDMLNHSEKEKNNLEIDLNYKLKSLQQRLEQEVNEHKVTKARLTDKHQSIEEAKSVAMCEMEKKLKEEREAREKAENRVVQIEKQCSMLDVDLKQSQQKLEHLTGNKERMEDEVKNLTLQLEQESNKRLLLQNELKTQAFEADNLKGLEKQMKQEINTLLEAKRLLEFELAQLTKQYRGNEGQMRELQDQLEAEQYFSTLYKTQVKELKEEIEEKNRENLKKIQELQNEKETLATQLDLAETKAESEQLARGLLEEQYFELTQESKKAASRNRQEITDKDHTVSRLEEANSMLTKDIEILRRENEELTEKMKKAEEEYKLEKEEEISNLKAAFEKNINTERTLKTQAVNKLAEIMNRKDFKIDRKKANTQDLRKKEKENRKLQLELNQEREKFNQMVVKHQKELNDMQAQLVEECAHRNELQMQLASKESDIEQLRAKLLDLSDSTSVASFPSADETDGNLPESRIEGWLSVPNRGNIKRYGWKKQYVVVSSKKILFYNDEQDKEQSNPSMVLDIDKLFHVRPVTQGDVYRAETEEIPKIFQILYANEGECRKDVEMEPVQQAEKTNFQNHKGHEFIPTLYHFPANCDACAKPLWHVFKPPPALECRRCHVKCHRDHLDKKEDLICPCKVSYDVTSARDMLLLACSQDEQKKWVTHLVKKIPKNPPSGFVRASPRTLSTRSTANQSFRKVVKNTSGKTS

Protein kinase C theta type (Homo sapiens), sequence (Q04759 whole entry, looked up): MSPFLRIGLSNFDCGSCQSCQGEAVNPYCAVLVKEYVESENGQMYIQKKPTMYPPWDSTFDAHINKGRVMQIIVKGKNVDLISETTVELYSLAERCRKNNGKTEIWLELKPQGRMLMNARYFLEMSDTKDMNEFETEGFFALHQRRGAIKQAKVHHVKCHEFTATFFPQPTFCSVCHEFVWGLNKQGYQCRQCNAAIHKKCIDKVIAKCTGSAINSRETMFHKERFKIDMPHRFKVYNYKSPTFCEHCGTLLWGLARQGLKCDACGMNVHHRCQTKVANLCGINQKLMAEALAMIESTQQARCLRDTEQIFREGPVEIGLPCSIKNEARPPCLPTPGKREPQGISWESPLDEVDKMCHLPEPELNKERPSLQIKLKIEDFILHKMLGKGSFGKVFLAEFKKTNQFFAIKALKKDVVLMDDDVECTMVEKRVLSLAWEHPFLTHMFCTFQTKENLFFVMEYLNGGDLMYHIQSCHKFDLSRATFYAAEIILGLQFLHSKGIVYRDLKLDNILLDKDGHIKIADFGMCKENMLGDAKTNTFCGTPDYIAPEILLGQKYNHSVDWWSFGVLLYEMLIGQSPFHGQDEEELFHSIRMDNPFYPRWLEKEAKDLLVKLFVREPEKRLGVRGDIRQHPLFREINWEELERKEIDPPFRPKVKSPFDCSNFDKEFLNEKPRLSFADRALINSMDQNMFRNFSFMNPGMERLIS
Protein kinase C beta type (Homo sapiens), sequence (P05771 2-671 limits assumed): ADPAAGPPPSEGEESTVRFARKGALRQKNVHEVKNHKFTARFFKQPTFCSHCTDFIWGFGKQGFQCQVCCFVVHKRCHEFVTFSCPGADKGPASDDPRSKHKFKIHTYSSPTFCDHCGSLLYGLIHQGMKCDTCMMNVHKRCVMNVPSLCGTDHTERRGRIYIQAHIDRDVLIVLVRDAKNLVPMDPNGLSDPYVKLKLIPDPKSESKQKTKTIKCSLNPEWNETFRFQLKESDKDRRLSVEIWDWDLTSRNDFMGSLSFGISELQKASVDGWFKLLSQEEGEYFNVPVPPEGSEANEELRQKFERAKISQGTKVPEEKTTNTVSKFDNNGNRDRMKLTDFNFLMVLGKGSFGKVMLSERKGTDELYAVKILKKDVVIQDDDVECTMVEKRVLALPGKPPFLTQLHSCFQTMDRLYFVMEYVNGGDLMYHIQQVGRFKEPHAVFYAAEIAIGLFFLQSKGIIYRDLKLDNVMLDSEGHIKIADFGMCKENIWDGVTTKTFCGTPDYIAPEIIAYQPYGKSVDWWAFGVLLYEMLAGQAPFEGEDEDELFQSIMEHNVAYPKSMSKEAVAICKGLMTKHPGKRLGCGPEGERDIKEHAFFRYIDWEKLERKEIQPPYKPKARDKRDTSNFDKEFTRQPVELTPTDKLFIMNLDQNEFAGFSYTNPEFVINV

SMILES | inhibition [1] [%] | inhibition [2] [%] | inhibition [3] [%] | inhibition [4] [%] | inhibition [5] [%] | inhibition [6] [%] | inhibition [7] [%] | inhibition [8] [%] | inhibition [9] [%] | inhibition [10] [%] | inhibition [11] [%] | inhibition [12] [%] | inhibition [13] [%] | inhibition [14] [%] | inhibition [15] [%] | inhibition [16] [%] | inhibition [17] [%] | inhibition [18] [%] | inhibition [19] [%] | inhibition [20] [%]
NS(=O)(=O)c1ccc(-c2cc3ccncc3cc2OCc2ccccc2)cc1 | 4.49 | 0.19 | 0.28 | 1.18 | 2.98 | 0.66 | 1.74 | 2.19 | 2.75 | 2.47 | 4.54 | 2.31 | 2.51 | 0.96 | 4.78 | 1.8 | 3.35 | 0.85 | 1.52 | 0.19
OCc1ccc(-c2nc(-c3ccccn3)c(-c3ccc4c(c3)OCO4)[nH]2)cc1 | 1.5 | 2.1 | 3.65 | 2.3 | 0.86 | 0.63 | 0.97 | 4.39 | 8.27 | 4.75 | 9.51 | 5.74 | 8.28 | 1.9 | 2.98 | 2.69 | 3.26 | 1.55 | 0.61 | 1.43
COc1ccc(-c2nn3ncccc3c2-c2ccnc(Nc3cccc(C(F)(F)F)c3)n2)cc1 | 1.55 | 0.94 | -0.08 | 1.65 | 0.8 | 1.35 | 2.07 | 3.56 | 3.79 | 1.6 | 3.1 | 3.18 | 3.3 | 1.97 | 2.64 | 1.78 | 2.6 | 2.11 | 1.89 | 0.25
COc1cc(Nc2nccc(-c3cnn4ncccc34)n2)cc(OC)c1 | 16.8 | -0.04 | 0.62 | 0.09 | 6.77 | 1.8 | 16.9 | 1.77 | 16.4 | 2.57 | 15.9 | -0.68 | 19.6 | 12.2 | 57.2 | 3.45 | 24.4 | 0.67 | 0.29 | 0.75
